Screening results from PubChem BioAssay.
LANA-H2B inh: blocks KSHV LANA binding to histone H2A/H2B; cell-free LANA-H2A/H2B peptide, fluorescence polarization; inhibition, % (test concentration not listed); 320,000 compounds, 0.6% hits; in the data active = inhibition mostly above about 10%, no sharp cut-off; inactive = mostly below about 6.7%
SUMO Mot1 rescue: blocks SUMOylation pathway, rescuing yeast Mot1-301 growth | S. cerevisiae Mot1-301 growth rescue, ATP luminescence, 38.5C; percent above DMSO median, 100 means doubled | growth rescue, % at 18.8 µM | 320,000 compounds, 1% hits | AID 2716;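 active = every valid replicate shows activation above 250% relative to neutral control wells; inactive = the rest, any valid replicate at or below 250%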;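 note: OY570 slx delta 5 strain wells were the positive control but not used for scaling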
HDAC3 inhib: inhibitors of human histone deacetylase 3. O15379. recombinant HDAC3, fluorogenic peptide/trypsin coupled, fluorescence. inhibition, % at 8.3 µM. 320,000 compounds, 0.15% hits. AID 2718; in the data active = inhibition above about 26%, passing the limit was not always enough; inconclusive = no clear call, values can overlap the other calls
IDE cell activ: activators of human insulin-degrading enzyme in cells | P14735 | HEK cells, FAbeta-B cleavage, fluorescence polarization; 0% vehicle, 100% cell-free pure enzyme wells | 340,000 compounds, 0.073% hits | activation, % at 5.96 µM;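 active = activation above the mean of all tested compounds plus 3 SD, set per screening campaign, cut at about 17% in these data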
Target sequence (P14735 whole entry, looked up): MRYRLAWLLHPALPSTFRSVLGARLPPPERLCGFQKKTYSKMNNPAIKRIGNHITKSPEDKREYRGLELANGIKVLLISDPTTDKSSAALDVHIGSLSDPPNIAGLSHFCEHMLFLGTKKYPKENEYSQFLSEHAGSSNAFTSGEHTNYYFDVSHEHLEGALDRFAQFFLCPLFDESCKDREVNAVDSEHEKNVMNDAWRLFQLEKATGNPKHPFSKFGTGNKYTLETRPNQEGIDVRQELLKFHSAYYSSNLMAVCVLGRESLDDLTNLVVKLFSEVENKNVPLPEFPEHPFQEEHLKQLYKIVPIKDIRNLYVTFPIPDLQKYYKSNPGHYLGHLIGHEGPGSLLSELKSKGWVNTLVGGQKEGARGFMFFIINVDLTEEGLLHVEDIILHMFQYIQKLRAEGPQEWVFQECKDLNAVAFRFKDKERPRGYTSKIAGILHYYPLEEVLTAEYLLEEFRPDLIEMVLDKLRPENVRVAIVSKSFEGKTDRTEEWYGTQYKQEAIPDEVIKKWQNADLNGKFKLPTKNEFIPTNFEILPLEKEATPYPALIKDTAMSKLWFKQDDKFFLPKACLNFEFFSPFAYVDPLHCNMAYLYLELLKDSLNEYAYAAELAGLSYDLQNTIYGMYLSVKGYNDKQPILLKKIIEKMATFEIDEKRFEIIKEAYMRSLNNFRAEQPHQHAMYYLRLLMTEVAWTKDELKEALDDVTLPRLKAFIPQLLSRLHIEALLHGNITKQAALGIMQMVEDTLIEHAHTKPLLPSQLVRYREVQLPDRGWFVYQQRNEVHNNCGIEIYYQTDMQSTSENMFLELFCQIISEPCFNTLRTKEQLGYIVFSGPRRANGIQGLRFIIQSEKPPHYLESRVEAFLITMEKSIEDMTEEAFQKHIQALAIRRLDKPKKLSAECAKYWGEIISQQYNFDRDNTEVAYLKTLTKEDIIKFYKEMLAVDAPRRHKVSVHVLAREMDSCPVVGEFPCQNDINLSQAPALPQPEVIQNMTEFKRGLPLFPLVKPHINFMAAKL
IDE inh: cellular human IDE inhibition; 320,000 compounds, 0.41% hits; inhibition, % at 5.59 µM; P14735; HEK cells, FAbetaB cleavage, fluorescence polarization;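 active = percent inhibition above the average of all tested compounds plus 3 SD, set per screening campaign, cut at about 16% in these data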;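 note: IDE supplied by intact live HEK cells; FP after avidin binding of uncleaved biotin substrate so inhibition keeps polarization high; 0% = DMSO wells and 100% = 60 µM reference IDE inhibitor Ii1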
IDE inh confirm: cellular human IDE inhibition, confirmation | AID 435028 | HEK cells, FAbetaB cleavage, fluorescence polarization | 1,200 compounds, 51% hits | shares compounds with IDE inh | inhibition, % at 5.59 µM;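 active = mean inhibition across triplicate wells above the cutoff set by the earlier primary insulin-degrading enzyme screen, cut at about 16% in these data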;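 note: 0% = DMSO wells and 100% = 60 µM reference IDE inhibitor Ii1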
HEK293 tox: kills HEK cells in IDE inhibitor counter-screen; HEK293 cytotoxicity, ATP luminescence; AID 449730; 1,200 compounds, 28% hits; shares compounds with IDE inh; inhibition, % at 5.59 µM; in the data active = inhibition above about 22%;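 note: 0% = vehicle wells and 100% = reference cytotoxic drug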
IDE FP artifact: fluorescence interference counter-screen for IDE inhibitors; shares compounds with IDE inh; FP counterscreen for fluorescent artifacts, IDE probe project; IC50, µM; 30 tested, under 10 active; call rule not given here
Numbers without * were called inactive; ? = inconclusive; . = no result given. The list is not random: actives were taken first. Their share in the collection is about 2.1%.

SMILES	LANA-H2B inh	SUMO Mot1 rescue	HDAC3 inhib	IDE cell activ	IDE inh	IDE inh confirm	HEK293 tox	others
CCOc1ccc2[nH]c3c(N4CCN(C(=O)c5ccco5)CC4)ncnc3c2c1	-3.4	10.9	.	.	40.2*	16.1*	12.7	IDE FP artifact=>54.7
O=C(N/N=C/c1cccc(O)c1)c1ccc(COc2ccc3c(c2)CCC3)o1	6.5	-0.9	6.8	-2.9	18.2*	2.9	8.2
CCc1ccc(NC(=O)Cn2cc([N+](=O)[O-])nc2C)cc1	4.2	-5.7	-0.7	2.8	.	.	.
COc1ccc(C(=O)N(C)c2ccccc2C(=O)NCCc2ccccc2)cc1	4.3	5.3	-1.1	7.2	-3.8	.	.
Cn1c(=O)c(C(=O)CN2CCCc3ccccc32)c(N)n(Cc2ccccc2)c1=O	-4.4	-3.1	6.5	0.2	30.5*	16.6*	21.7	IDE FP artifact=>54.7
NS(=O)(=O)c1cccc(NC(=O)CN2CCN(S(=O)(=O)c3ccc4c(c3)OCCO4)CC2)c1	-2.2	-3.1	8.9	0.7	5.3	.	.
Cn1nccc1C(=O)N/N=C/c1c(O)ccc2ccccc12	2.0	11.7	2.0	-17.2	16.2*	22.4*	110.9*
CNC(=O)/C(C#N)=C/c1c(N2CCN(c3ccc(OC)cc3)CC2)nc2c(C)cccn2c1=O	0.6	6.2	-8.9	1.9	1.3	.	.
CCOc1cc(Br)cc(/C=C2\SC(=Nc3ccccc3)NC2=O)c1O	-1.4	-0.8	10.5	-24.2	22.2*	27.3*	11.9
CC(C)NC(=O)COC(=O)c1cc(F)c(F)cc1Cl	0.1	.	2.9	5.7	3.1	.	.
CN(C)c1ccnc(Oc2ccc(Cl)cc2)c1C#N	4.8	-3.6	2.4	6.5	3.4	.	.
CCN(CC)C(=O)Cn1c(C)c(/C=C/c2cc[n+](C)cc2)c2ccccc21	-133.4	1.5	15.1	-12.6	26.3*	24.4*	13.0
COc1ccc(CCN2CCCn3c2nc2c3c(=O)n(CC(C)C)c(=O)n2C)cc1OC	-3.1	-0.9	6.6	4.8	.	.	.
Cc1sc2ncn(CC(=O)N3CCN(c4ccccc4)CC3)c(=O)c2c1S(=O)(=O)N1CCOCC1	0.7	24.0	2.2	3.8	7.2	.	.
COc1cc(/C=N/N2C(=O)CSC2=S)ccc1O	3.3	-7.3	0.2	-15.2	26.4*	44.0*	3.8
CCCCn1nc(C(=O)N(CC)CC(=O)Nc2c(F)cccc2F)c2ccccc2c1=O	-3.8	0.1	0.8	1.1	6.6	.	.
COc1ccc(CCNC(=O)c2cccc([N+](=O)[O-])c2)cc1OC	2.7	18.6	2.5	9.3	7.7	.	.
N#Cc1c2c(c[nH]c1=O)CCN2Cc1ccccc1	1.7	0.6	-2.6	-25.9	16.3*	14.6	4.1
CCCCN1C(=O)c2cccc3cc(O)cc(c23)C1=O	1.4	0.1	-6.3	-10.1	20.5*	27.6*	12.1
COc1ccccc1N1CCN(C(=O)C(C)NC(=O)c2ccco2)CC1 (stereo not given)	-5.0	-8.7	2.8	7.3	-0.7	.	.
N#Cc1c(NC(=S)NC(=O)c2ccccc2)sc2c1CCC2	-3.9	17.1	1.7	-17.3	6.5	.	.
Cc1nn(C)c(C)c1NS(=O)(=O)c1ccc(Cl)s1	3.1	-10.9	-4.5	0.5	1.7	.	.
COc1ccccc1N/C(N)=N/c1nc(C(F)(F)F)cc(=O)[nH]1	-5.6	30.1	3.2	-9.1	18.4*	7.3	11.8
O=C(O)c1ccc(/C=C2/SC(=S)N(Cc3ccccc3)C2=O)cc1	-0.4	217.9	1.6	1.3	.	.	.
Cc1[nH]c(=O)[nH]c(=S)c1C(=O)Nc1ccc(Cl)c(Cl)c1	-2.3	9.9	2.9	-13.3	25.9*	2.3	10.8
SMILES	LANA-H2B inh	SUMO Mot1 rescue	HDAC3 inhib	IDE cell activ	IDE inh	IDE inh confirm	HEK293 tox	others
CCC(=O)N1c2ccc(S(=O)(=O)N3CCN(CC)CC3)cc2CC1C (stereo not given)	-0.1	4.7	-1.7	9.1	3.5	.	.
CCOC(=O)N1CCN(c2ncnc3c2[nH]c2ccc(OC)cc23)CC1	-0.5	.	-13.8	-11.5	41.1*	26.2*	10.8
CC(C)CC(NC(=O)C1CCC(C)CC1)C(=O)Nc1cccnc1 (stereo not given)	1.5	7.6	4.9	4.1	1.0	.	.
c1ccc(Cn2ncc3c(NCc4ccco4)ncnc32)cc1	-3.7	3.7	3.1	-11.2	17.9*	9.8	12.1
C=C[C@H]1CN2CC[C@H]1C[C@H]2[C@H](O)c1ccnc2ccc(OC)cc12	0.0	17.2	-5.0	6.8	-1.5	.	.
Cc1ccc(C2NC(=O)c3ccccc3N2)c(C)c1 (stereo not given)	.	.	.	-1.4	.	.	.
COc1ccccc1C(C)NC(=O)CN(C)CC(=O)Nc1c(C)cccc1C (stereo not given)	-0.7	-0.5	-1.2	2.5	-1.6	.	.
NNc1nnc2c3cc(F)ccc3n(CCc3ccccc3)c2n1	0.0	-15.0	-2.4	-3.0	-1.9	.	.
Cc1cc(C)c2c(=O)n(CC(=O)N3CCC(N4CCCCC4)CC3)sc2n1	2.8	-12.7	18.7	-55.6	7.3	.	.
O=C(Nc1ccccc1OC(=O)c1ccc(Cl)cc1)c1ccc(Cl)cc1	4.2	1.0	9.6	0.8	3.9	.	.
O=c1c2cc(F)ccc2sn1-c1ccc(F)cc1	0.2	1.2	?	-21.8	34.8*	18.3*	42.1*
Nc1ccc2nc3c(=O)n(CCc4ccccc4)c(=O)[nH]c3nc2c1	6.3	-4.5	-3.9	.	32.5*	63.2*	13.8
CCN(CC(=O)Nc1c(F)cccc1F)C(=O)c1nn(C)c(=O)c2ccccc12	1.4	5.6	-0.7	0.4	-3.0	.	.
Cc1cc(NS(=O)(=O)c2ccc(NC(=O)CCCOc3ccccc3C)cc2)nc(C)n1	1.6	6.1	6.3	-0.7	-0.2	.	.
Cc1cc(NC(=O)CCC(=O)N(CC(C)C)C(C(=O)NC(C)(C)C)c2ccccc2Cl)no1 (stereo not given)	1.7	4.7	1.5	1.8	3.6	.	.
Cc1ccc(NC(=O)CN(C)C(=O)Cc2ccc(Cl)c(Cl)c2)cc1	1.7	-10.8	4.8	-3.8	0.4	.	.
CCOc1ccc(NC(=O)CSc2nc3c(c(=O)n2C)SC(C)C3)cc1 (stereo not given)	-5.7	-25.7	12.2	-35.1	16.2*	11.2	17.2
O=C(CSc1nnc(CCCOc2ccc(Cl)cc2Cl)o1)Nc1ccc(C(=O)O)cc1	-4.8	7.7	0.4	1.8	18.0*	5.6	7.0
O=c1cc(-c2ccccc2)oc2cc(O)ccc12	.	.	.	-7.3	.	.	.
CCn1cc(/C=C/c2cc[n+](C)cc2)c2ccccc21	-209.6	165.0	3.4	-15.8	52.5*	83.3*	78.9*
Cc1ccccc1N1CCN(C(=O)NCc2cccc(Cl)c2)CC1	3.2	-2.2	4.0	0.7	-9.9	.	.
CCOc1ccc(NC(=O)c2ccccn2)cc1	10.1	-14.2	-1.8	1.7	16.9*	9.6	26.6*
CC(=O)C1=C(C)Nc2ncnn2C1c1ccc(O)cc1 (stereo not given)	1.1	-17.2	.	0.7	3.4	.	.
